Compound activity from PubChem.
The entries come from a sample that favours hits as a whole.
AMPAR-TARP mod = modulators of GluA2-stargazin AMPA receptor complexes, primary screen, cell-based, membrane potential dye | HEK293 GluA2+stargazin, membrane potential dye (FDSS), glutamate EC50; hits were called plate by plate, in both directions | calls only at 30 µM | 40,000 tested, 3.5% active | AID 1259245, 2017;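 active means any of four per-well response measures lying three or more SD from its plate-wide compound average, in either direction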
GIRK2 activator = activators of NPY4-receptor-primed GIRK2 channels, summary, cell-based, HEK293, thallium flux. G protein-activated inward rectifier potassium channel 2 (Homo sapiens), P48051. HEK293 GIRK2/NPY4 cells, thallium flux fluorescence. activation (% efficacy), % for hits at 37.5 µM. 34,000 tested, under 10 active;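 active means primary screen hit, no activity in plain HEK293 cells, and in GIRK2-only cells above 5% efficacy rising with concentration; inactive means the rest, including fluorescent compounds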;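 further: efficacy is normalized control-subtracted fluorescence 15 s after thallium addition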
Large screens that a line does not name were inactive.

O=C(Nc1ccc2c(c1)CN(C(=O)c1ccco1)CC2)c1cnccn1	AMPAR-TARP mod active
CC(=O)Nc1cccc(NC(=O)C(=O)NCC(c2ccco2)N(C)C)c1 (centres undefined)	none
CN(C)S(=O)(=O)c1ccc(C(=O)Nc2ccc(CC(N)=O)cc2)cc1	none
CCOc1ccc(C(=O)N(CCc2ccccc2)Cc2ccccn2)cc1	none
O=C(c1cccc([N+](=O)[O-])c1)N(CCN1CCOCC1)c1nc2ccc(F)cc2s1	none (no result: GIRK2 activator)
O=C(c1ccc2c(c1)OCO2)N1CCN(c2ccc(-c3ccncc3)nn2)CC1	none
COc1ccccc1NC(=O)Cn1nc(-c2ccco2)c2sc(N3CCOCC3)nc2c1=O	none
CCc1nc(-n2cccc2)sc1C(=O)Nc1cc(OC)c(OC)c(OC)c1	none
CN(C)CCNC(=O)C(=O)Nc1c2c(nn1C(C)(C)C)CSC2	none
O=C(c1ccc([N+](=O)[O-])cc1)N(Cc1ccncc1)c1nc2c(F)cccc2s1	none
CCn1nc(C(=O)Nc2ccc(S(=O)(=O)Nc3cc(C)nc(C)n3)cc2)ccc1=O	none
COc1ccccc1CNC(=O)C1CCN(c2ccc(-c3ccc(F)cc3)nn2)CC1	none
CCCS(=O)(=O)N1CCN=C1SCc1ccc(Cl)cc1	none (no result: GIRK2 activator)
O=C(COc1ccccc1)NCCOc1ccc2nnc(-c3cccc(F)c3)n2n1	none (no result: GIRK2 activator)
C=Cc1ccc(CN2C(=O)N(c3ccc(CC)cc3)C3CS(=O)(=O)CC32)cc1 (centres undefined)	AMPAR-TARP mod active (no result: GIRK2 activator)
COC(=O)c1sccc1S(=O)(=O)N(CC(=O)Nc1ccccc1OC)c1ccc(Cl)cc1	AMPAR-TARP mod active (no result: GIRK2 activator)
Cn1ccnc1N1CCN(C(=O)c2ccc3c(c2)OCO3)CC1	none
CCOc1ccc2ccccc2c1C(=O)NCC(O)(c1ccco1)C1CC1 (centres undefined)	AMPAR-TARP mod active
O=C(NCCOc1ccc2nnc(-c3ccccc3)n2n1)C1CCCC1	none
O=C(NCC1CCN(Cc2ccccc2)CC1)c1cccc(Cl)c1	none (no result: GIRK2 activator)
CSc1ccccc1C(=O)NCC1CCN(C(=O)c2ccccc2F)CC1	none
CC(C)C(=O)Nc1ccc(SCC(=O)Nc2ccc(Cl)c(Cl)c2)nn1	none
O=C(Cc1c[nH]c2ccccc12)N1CCN(c2ccc(N3CCCC3)nn2)CC1	AMPAR-TARP mod active
O=C(CC1CCCC1)Nc1nc(CSCc2ccc(F)cc2)cs1	AMPAR-TARP mod active
COC(=O)c1sccc1S(=O)(=O)NCC1CCN(C(=O)c2cccn(C)c2=O)CC1	none
CC(=O)N1CCc2c(sc(NC(=O)c3ccc(S(=O)(=O)C(C)C)cc3)c2C(N)=O)C1	AMPAR-TARP mod active
COc1ccc(-c2nnc3ccc(OCCNC(=O)C4CC4)nn23)cc1	AMPAR-TARP mod active
COc1ccc(Cl)cc1S(=O)(=O)N(Cc1ccsc1)C1CC1	none (no result: AMPAR-TARP mod)
CCOc1ccc2ccccc2c1C(=O)NCC1CCN(C(C)C)CC1	none (no result: AMPAR-TARP mod)
COC(=O)Cn1c(-c2ccccc2)cn2c3c(=O)n(C)c(=O)n(C)c3nc12	AMPAR-TARP mod active
COc1ccc(S(=O)(=O)CC(=O)Nc2nc(-c3cc(Cl)sc3Cl)cs2)cc1	AMPAR-TARP mod active
COc1ccccc1NC(=O)C(=O)NCC1(O)CCCC1	none
COC(=O)c1ccc2c(=O)n(Cc3ccc(C(=O)NCCCN4CCOCC4)cc3)c(=S)[nH]c2c1	AMPAR-TARP mod active
Cc1cc(C)c(S(=O)(=O)NC(C)C)cc1N(C)S(=O)(=O)c1ccccc1	AMPAR-TARP mod active (no result: GIRK2 activator)
O=C(c1cc2ccccc2o1)N(C(=O)N1CCCCC1)c1ccc(Cl)cc1	none (no result: GIRK2 activator)
O=C(NCC1CCN(C(=O)c2ccccc2F)CC1)C(=O)NCC(F)(F)F	none
COC1CS(=O)(=O)CC1OC (centres undefined)	AMPAR-TARP mod active (no result: GIRK2 activator)
O=C(NCCn1nc(-c2cccs2)ccc1=O)NCc1ccccc1	none
CC(Sc1nnnn1-c1ccc(Cl)cc1)C(=O)Nc1ccc(S(N)(=O)=O)cc1 (centres undefined)	none (no result: GIRK2 activator)
O=C(CC1CCCC1)Nc1cc(-c2ccco2)nn1-c1nc2c(c(=O)[nH]1)CCC2	none
COc1cccc(C(=O)Nc2ccc3c(c2)CCCN3S(C)(=O)=O)c1	none
COc1ccccc1N1CC(C)Cn2c1nc1c2c(=O)n(CC(N)=O)c(=O)n1C (centres undefined)	none (no result: GIRK2 activator)
Cc1ccccc1-c1ccc(N2CCC(C(=O)NCCc3ccc(S(N)(=O)=O)cc3)CC2)nn1	none
Cc1cccc(C)c1N1CCN(C(=O)c2ccc3c(c2)OCO3)CC1	AMPAR-TARP mod active (no result: GIRK2 activator)
CCOc1ccc(-c2ccc(=O)n(CCNS(=O)(=O)c3ccc(Oc4ccccc4)cc3)n2)cc1	none (no result: GIRK2 activator)
Cc1cc(C)c2c(n1)nn1c(NCCN3CCOCC3)cc(C)nc21	AMPAR-TARP mod active
COc1ccc(F)cc1S(=O)(=O)NCC1COC2(CCCCC2)O1 (centres undefined)	none
CS(=O)(=O)c1ccc(CC(=O)Nc2ccccc2Oc2ccccc2)cc1	AMPAR-TARP mod active (no result: GIRK2 activator)
O=C(Nc1sc2ccccc2c(=O)c1-c1ccc(Br)cc1)c1ccco1	none
